# Experimental data from the supplement of paper PMC8728848.
# This is one part of a sample in which the strongest signals are shown more often than they occur.
# Tests used:
# Test in all cases: glycan array binding signal (z-score within array); higher = stronger binding
# Details in all cases: glycan notation: IUPAC condensed, linker removed
# [1] = molecular target: Fuc(a1-2)Gal
# Summary of the method: (§1)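 Glycan array data came from 3228 arrays in the Consortium for Functional Glycomics database, and only arrays with an available protein sequence were kept. Glycan names were put into IUPAC-condensed notation, and columns mapping to the same glycan were averaged. The binding signal is a within-array Z-score, averaged across arrays of one protein sequence run at different concentrations or buffers and across linkers. A negative Z-score can be read as non-binding.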
# [2] = molecular target: Fuc(a1-2)Gal(b1-3)GalNAc(b1-4)[Neu5Ac(a2-3)]Gal(b1-4)Glc
# Summary of the method: as §1
# [3] = molecular target: Fuc(a1-2)Gal(b1-3)GlcNAc
# Summary of the method: as §1
# [4] = molecular target: Fuc(a1-2)Gal(b1-3)GlcNAc(b1-3)GalNAc
# Summary of the method: as §1
# [5] = molecular target: Fuc(a1-2)Gal(b1-4)GlcNAc(b1-2)[Fuc(a1-2)Gal(b1-4)GlcNAc(b1-4)]Man(a1-3)[Fuc(a1-2)Gal(b1-4)GlcNAc(b1-2)Man(a1-6)]Man(b1-4)GlcNAc(b1-4)GlcNAc
# Summary of the method: as §1
# [6] = molecular target: Fuc(a1-2)Gal(b1-4)GlcNAc(b1-3)Gal(b1-4)GlcNAc(b1-3)Gal(b1-4)GlcNAc
# Summary of the method: as §1
# [7] = molecular target: Fuc(a1-2)Gal(b1-4)GlcNAc(b1-6)GalNAc
# Summary of the method: as §1
# [8] = molecular target: Fuc(a1-2)Gal(b1-4)[Fuc(a1-3)]GlcNAc(b1-3)GalNAc
# Summary of the method: as §1
# [9] = molecular target: Fuc(a1-2)[Gal(a1-3)]Gal(b1-3)GlcNAc(b1-2)Man(a1-3)[Fuc(a1-2)[Gal(a1-3)]Gal(b1-3)GlcNAc(b1-2)Man(a1-6)]Man(b1-4)GlcNAc(b1-4)[Fuc(a1-6)]GlcNAc
# Summary of the method: as §1
# [10] = molecular target: Fuc(a1-2)[Gal(a1-3)]Gal(b1-4)Glc
# Summary of the method: as §1
# [11] = molecular target: Fuc(a1-2)[Gal(a1-3)]Gal(b1-4)GlcNAc(b1-2)Man(a1-3)[Fuc(a1-2)[Gal(a1-3)]Gal(b1-4)GlcNAc(b1-2)Man(a1-6)]Man(b1-4)GlcNAc(b1-4)GlcNAc
# Summary of the method: as §1
# [12] = molecular target: Fuc(a1-2)[GalNAc(a1-3)]Gal(b1-4)GlcNAc(b1-3)GalNAc
# Summary of the method: as §1
# [13] = molecular target: Fuc(a1-2)[GalNAc(a1-3)]Gal(b1-4)[Fuc(a1-3)]GlcNAc(b1-3)GalNAc
# Summary of the method: as §1
# [14] = molecular target: Fuc(a1-3)[Gal(b1-4)]GlcNAc(b1-6)[Neu5Ac(a2-3)Gal(b1-3)]GalNAc
# Summary of the method: as §1
# [15] = molecular target: Gal(a1-2)Gal
# Summary of the method: as §1
# [16] = molecular target: Gal(a1-3)Gal(b1-3)GlcNAc(b1-6)GalNAc
# Summary of the method: as §1
# [17] = molecular target: Gal(a1-3)Gal(b1-4)GlcNAc
# Summary of the method: as §1
# [18] = molecular target: Gal(b1-3)[Fuc(a1-4)]GlcNAc
# Summary of the method: as §1
# [19] = molecular target: Gal(b1-3)[Fuc(a1-4)]GlcNAc(b1-3)Gal(b1-3)[Fuc(a1-4)]GlcNAc
# Summary of the method: as §1
# [20] = molecular target: Gal(b1-4)GlcNAc(b1-2)Man(a1-6)Man(b1-4)GlcNAc(b1-4)GlcNAc
# Summary of the method: as §1
# [21] = molecular target: Gal(b1-4)GlcNAc(b1-3)Gal(b1-4)GlcNAc
# Summary of the method: as §1
# [22] = molecular target: Gal(b1-4)GlcNAc(b1-3)[Gal(b1-4)GlcNAc(b1-6)]Gal(b1-4)GlcNAc
# Summary of the method: as §1
# [23] = molecular target: Gal(b1-6)Gal
# Summary of the method: as §1
# [24] = molecular target: Gal3S(b1-4)[Fuc(a1-3)]Glc6S
# Summary of the method: as §1
# [25] = molecular target: Gal6S(b1-3)GlcNAc
# Summary of the method: as §1
# [26] = molecular target: GalNAc(a1-3)GalNAc(b1-3)Gal(a1-4)Gal(b1-4)Glc
# Summary of the method: as §1
# [27] = molecular target: GalNAc4S6S(b1-4)GlcNAc
# Summary of the method: as §1
# [28] = molecular target: GalNAc6S(b1-4)GlcNAc
# Summary of the method: as §1
# [29] = molecular target: Glc(a1-4)Glc
# Summary of the method: as §1
# [30] = molecular target: GlcNAc(a1-4)Gal(b1-4)GlcNAc(b1-3)Gal(b1-4)[Fuc(a1-3)]GlcNAc(b1-3)Gal(b1-4)[Fuc(a1-3)]GlcNAc
# Summary of the method: as §1
# [31] = molecular target: GlcNAc(b1-2)Gal(b1-3)GalNAc
# Summary of the method: as §1
# [32] = molecular target: GlcNAc(b1-2)[GlcNAc(b1-4)]Man(a1-3)[GlcNAc(b1-2)Man(a1-6)]Man(b1-4)GlcNAc(b1-4)GlcNAc
# Summary of the method: as §1
# [33] = molecular target: GlcNAc(b1-2)[GlcNAc(b1-6)]Man(a1-6)[GlcNAc(b1-2)Man(a1-3)][GlcNAc(b1-4)]Man(b1-4)GlcNAc(b1-4)GlcNAc
# Summary of the method: as §1
# [34] = molecular target: GlcNAc(b1-4)GlcNAc(b1-4)GlcNAc(b1-4)GlcNAc(b1-4)GlcNAc
# Summary of the method: as §1
# [35] = molecular target: Man(a1-2)Man(a1-3)[Man(a1-2)Man(a1-6)]Man
# Summary of the method: as §1
# [36] = molecular target: Man(a1-2)Man(a1-3)[Man(a1-2)Man(a1-6)]Man(a1-6)[Man(a1-2)Man(a1-2)Man(a1-3)]Man
# Summary of the method: as §1
# [37] = molecular target: Man(a1-2)Man(a1-3)[Man(a1-2)Man(a1-6)]Man(a1-6)[Man(a1-2)Man(a1-2)Man(a1-3)]Man(b1-4)GlcNAc(b1-4)GlcNAc
# Summary of the method: as §1
# [38] = molecular target: Neu5Ac(a2-3)Gal(b1-3)[Fuc(a1-4)]GlcNAc(b1-3)Gal(b1-3)[Fuc(a1-4)]GlcNAc
# Summary of the method: as §1
# [39] = molecular target: Neu5Ac(a2-3)Gal(b1-4)GlcNAc(b1-2)Man(a1-3)[GlcNAc(b1-2)Man(b1-4)GlcNAc(b1-2)Man(a1-6)]Man(b1-4)GlcNAc(b1-4)GlcNAc
# Summary of the method: as §1
# [40] = molecular target: Neu5Ac(a2-3)Gal(b1-4)GlcNAc(b1-3)GalNAc
# Summary of the method: as §1
# [41] = molecular target: Neu5Ac(a2-3)Gal(b1-4)[Fuc(a1-3)]GlcNAc(b1-3)GalNAc
# Summary of the method: as §1
# [42] = molecular target: Neu5Ac(a2-3)GalNAc(b1-4)GlcNAc
# Summary of the method: as §1
# [43] = molecular target: Neu5Ac(a2-3)[Neu5Ac(a2-6)]GalNAc
# Summary of the method: as §1
# [44] = molecular target: Neu5Ac(a2-6)Gal(b1-4)Glc
# Summary of the method: as §1
# [45] = molecular target: Neu5Ac(a2-8)Neu5Ac(a2-8)Neu5Ac(a2-3)[GalNAc(b1-4)]Gal(b1-4)Glc
# Summary of the method: as §1
# [46] = molecular target: Neu5Ac9Ac(a2-6)Gal(b1-4)GlcNAc
# Summary of the method: as §1
binder,measurement,setting,value
"Latrophilin-3 (Homo sapiens), Q9HAR2 (protein) MWPSQLLIFMMLLAPIIHAFSRAPIPMAVVRRELSCESYPIELRCPGTDVIMIESANYGRTDDKICDSDPAQMENIRCYLPDAYKIMSQRCNNRTQCAVVAGPDVFPDPCPGTYKYLEVQYECVPYKVEQKVFLCPGLLKGVYQSEHLFESDHQSGAWCKDPLQASDKIYYMPWTPYRTDTLTEYSSKDDFIAGRPTTTYKLPHRVDGTGFVVYDGALFFNKERTRNIVKFDLRTRIKSGEAIIANANYHDTSPYRWGGKSDIDLAVDENGLWVIYATEQNNGKIVISQLNPYTLRIEGTWDTAYDKRSASNAFMICGILYVVKSVYEDDDNEATGNKIDYIYNTDQSKDSLVDVPFPNSYQYIAAVDYNPRDNLLYVWNNYHVVKYSLDFGPLDSRSGQAHHGQVSYISPPIHLDSELERPSVKDISTTGPLGMGSTTTSTTLRTTTLSPGRSTTPSVSGRRNRSTSTPSPAVEVLDDMTTHLPSASSQIPALEESCEAVEAREIMWFKTRQGQIAKQPCPAGTIGVSTYLCLAPDGIWDPQGPDLSNCSSPWVNHITQKLKSGETAANIARELAEQTRNHLNAGDITYSVRAMDQLVGLLDVQLRNLTPGGKDSAARSLNKAMVETVNNLLQPQALNAWRDLTTSDQLRAATMLLHTVEESAFVLADNLLKTDIVRENTDNIKLEVARLSTEGNLEDLKFPENMGHGSTIQLSANTLKQNGRNGEIRVAFVLYNNLGPYLSTENASMKLGTEALSTNHSVIVNSPVITAAINKEFSNKVYLADPVVFTVKHIKQSEENFNPNCSFWSYSKRTMTGYWSTQGCRLLTTNKTHTTCSCNHLTNFAVLMAHVEVKHSDAVHDLLLDVITWVGILLSLVCLLICIFTFCFFRGLQSDRNTIHKNLCISLFVAELLFLIGINRTDQPIACAVFAALLHFFFLAAFTWMFLEGVQLYIMLVEVFESEHSRRKYFYLVGYGMPALIVAVSAAVDYRSYGTDKVCWLRLDTYFIWSFIGPATLIIMLNVIFLGIALYKMFHHTAILKPESGCLDNIKSWVIGAIALLCLLGLTWAFGLMYINESTVIMAYLFTIFNSLQGMFIFIFHCVLQKKVRKEYGKCLRTHCCSGKSTESSIGSGKTSGSRTPGRYSTGSQSRIRRMWNDTVRKQSESSFITGDINSSASLNREGLLNNARDTSVMDTLPLNGNHGNSYSIASGEYLSNCVQIIDRGYNHNETALEKKILKELTSNYIPSYLNNHERSSEQNRNLMNKLVNNLGSGREDDAIVLDDATSFNHEESLGLELIHEESDAPLLPPRVYSTENHQPHHYTRRRIPQDHSESFFPLLTNEHTEDLQSPHRDSLYTSMPTLAGVAATESVTTSTQTEPPPAKCGDAEDVYYKSMPNLGSRNHVHQLHTYYQLGRGSSDGFIVPPNKDGTPPEGSSKGPAHLVTSL",glycan array binding signal (z-score),[1],0.041
same,glycan array binding signal (z-score),[2],-0.493
same,glycan array binding signal (z-score),[3],-0.169
same,glycan array binding signal (z-score),[4],0.261
same,glycan array binding signal (z-score),[5],-0.478
same,glycan array binding signal (z-score),[6],0.659
same,glycan array binding signal (z-score),[7],2.91
same,glycan array binding signal (z-score),[8],4.34
same,glycan array binding signal (z-score),[9],-0.721
same,glycan array binding signal (z-score),[10],0.962
same,glycan array binding signal (z-score),[11],-0.684
same,glycan array binding signal (z-score),[12],-0.844
same,glycan array binding signal (z-score),[13],4.19
same,glycan array binding signal (z-score),[14],-0.297
same,glycan array binding signal (z-score),[15],2.83
same,glycan array binding signal (z-score),[16],-0.37
same,glycan array binding signal (z-score),[17],-0.823
same,glycan array binding signal (z-score),[18],-0.275
same,glycan array binding signal (z-score),[19],-0.618
same,glycan array binding signal (z-score),[20],3.58
same,glycan array binding signal (z-score),[21],-0.111
same,glycan array binding signal (z-score),[22],3.02
same,glycan array binding signal (z-score),[23],-0.409
same,glycan array binding signal (z-score),[24],-0.622
same,glycan array binding signal (z-score),[25],0.183
same,glycan array binding signal (z-score),[26],-1.16
same,glycan array binding signal (z-score),[27],1.42
same,glycan array binding signal (z-score),[28],3.81
same,glycan array binding signal (z-score),[29],-0.053
same,glycan array binding signal (z-score),[30],2.21
same,glycan array binding signal (z-score),[31],1.25
same,glycan array binding signal (z-score),[32],0.886
same,glycan array binding signal (z-score),[33],-0.448
same,glycan array binding signal (z-score),[34],0.111
same,glycan array binding signal (z-score),[35],-1.71
same,glycan array binding signal (z-score),[36],0.047
same,glycan array binding signal (z-score),[37],1.12
same,glycan array binding signal (z-score),[38],6.27
same,glycan array binding signal (z-score),[39],0.035
same,glycan array binding signal (z-score),[40],0.708
same,glycan array binding signal (z-score),[41],3.18
same,glycan array binding signal (z-score),[42],-0.972
same,glycan array binding signal (z-score),[43],-1.4
same,glycan array binding signal (z-score),[44],1.15
same,glycan array binding signal (z-score),[45],-1.01
same,glycan array binding signal (z-score),[46],-0.383
